Where “and” joins values, the source holds several entries; their conditions need not be identical. Identical values can stand only once. Out of some 5,500 compounds screened, about 2,000 (36%) were called active. Not shown: some 18% with an inconclusive outcome. Cut-off read from the data, not from the text of the source: active = normalized growth mostly below about 0.91 (no sharp cut-off); inconclusive = no clear call, values can overlap the other calls; inactive = mostly above about 0.92. The list shows a part of the results.
Experiment: chemical genetic growth profiling, strain panel (AID 1159580);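 note: tested at 20 µM; growth read once vehicle control cultures reached saturation at 30 °C; 1 = growth at the plate median or of vehicle wells; lower values mean less growth of the strain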
Settings: S. cerevisiae deletion strains, growth OD

Measured: normalized growth

C=C(CC)C(=O)c1ccc(OCC(=O)O)c(Cl)c1Cl
1 (inactive) and 0.835 (active): locus YJL095W, strain BCK1, stronger effect = lower value
active: locus YDL185W, strain tfp1, stronger effect = lower value 0.882 | locus YIL125W, strain kgd1, stronger effect = lower value 0.927
inactive: locus YAL013W, strain DEP1, stronger effect = lower value 0.984 | locus YAL021C, strain ccr4, stronger effect = lower value 1 | locus YAL026C, strain drs2, stronger effect = lower value 0.98 | locus YAL030W, strain snc1, stronger effect = lower value 1.01 | locus YBL061C, strain skt5, stronger effect = lower value 1 | locus YBR009C, strain hhf1, stronger effect = lower value 1.01 | locus YBR021W, strain FUR4, stronger effect = lower value 1.02 | locus YBR023C, strain chs3, stronger effect = lower value 1.03 | locus YBR171W, strain sec66, stronger effect = lower value 1.01 | locus YBR229C, strain ROT2, stronger effect = lower value 0.951 | locus YBR231C, strain swc5, stronger effect = lower value 0.972 | locus YBR279W, strain paf1, stronger effect = lower value 1.01 | locus YCL011C, strain gbp2, stronger effect = lower value 1.03 | locus YCL016C, strain dcc1, stronger effect = lower value 1.04 | locus YCL029C, strain bik1, stronger effect = lower value 0.973 | locus YCL061C, strain MRC1, stronger effect = lower value 1.03 | locus YCL069W, strain vba3, stronger effect = lower value 1 | locus YCR088W, strain abp1, stronger effect = lower value 1.01 | locus YDL005C, strain med2, stronger effect = lower value 0.999 | locus YDL035C, strain GPR1, stronger effect = lower value 0.988 | locus YDL040C, strain nat1, stronger effect = lower value 0.994 | locus YDL074C, strain BRE1, stronger effect = lower value 0.986 | locus YDL101C, strain DUN1, stronger effect = lower value 0.983 | locus YDL134C, strain PPH21, stronger effect = lower value 0.972 | locus YDL192W, strain arf1, stronger effect = lower value 0.972 | locus YDR001C, strain nth1, stronger effect = lower value 1 | locus YDR069C, strain doa4, stronger effect = lower value 0.99 | locus YDR101C, strain arx1, stronger effect = lower value 0.92 | locus YDR137W, strain rgp1, stronger effect = lower value 1.01 | locus YDR150W, strain NUM1, stronger effect = lower value 0.976 | locus YDR159W, strain sac3, stronger effect = lower value 0.955 | locus YDR162C, strain NBP2, stronger effect = lower value 0.966 | locus YDR195W, strain ref2 0.974 | locus YDR297W, strain sur2, stronger effect = lower value 1.02 | locus YDR318W, strain mcm21, stronger effect = lower value 0.992 | locus YDR334W, strain swr1, stronger effect = lower value 1 | locus YDR335W, strain msn5, stronger effect = lower value 1.01 | locus YDR388W, stronger effect = lower value 0.972 | locus YDR392W, strain spt3, stronger effect = lower value 0.948 | locus YDR502C, strain sam2, stronger effect = lower value 0.984 | locus YEL003W, strain gim4, stronger effect = lower value 0.985 | locus YEL037C, strain rad23, stronger effect = lower value 1 | locus YEL061C, strain CIN8 (second series), stronger effect = lower value 1 | locus YEL061C, strain CIN8, stronger effect = lower value 0.996 | locus YER015W, strain faa2, stronger effect = lower value 0.993 | locus YER016W, strain bim1, stronger effect = lower value 0.993 | locus YER110C, stronger effect = lower value 0.963 | locus YER111C, strain swi4, stronger effect = lower value 1 | locus YER155C, strain BEM2 (second series), stronger effect = lower value 0.997 | locus YER155C, strain BEM2, stronger effect = lower value 0.998 | locus YER167W, strain BCK2, stronger effect = lower value 1 | locus YFR010W, strain ubp6, stronger effect = lower value 1.01 | locus YGL078C, strain dbp3, stronger effect = lower value 0.954 | locus YGL086W, strain mad1, stronger effect = lower value 0.977 | locus YGL167C, strain pmr1, stronger effect = lower value 1.01 | locus YGL173C, strain kem1, stronger effect = lower value 1 | locus YGL227W, strain vid30, stronger effect = lower value 1.01 | locus YGL240W, strain doc1, stronger effect = lower value 1.02 | locus YGL248W, strain PDE1, stronger effect = lower value 0.985 | locus YGL253W, strain hxk2, stronger effect = lower value 0.988 | locus YGR078C, strain PAC10, stronger effect = lower value 0.964 | locus YGR135W, strain pre9, stronger effect = lower value 1.05 | locus YGR229C, strain SMI1, stronger effect = lower value 1 | locus YGR252W, strain gcn5, stronger effect = lower value 1.2 | locus YHR013C, strain ard1, stronger effect = lower value 1.04 | locus YHR027C, strain rpn1, stronger effect = lower value 1.02 | locus YHR030C, strain SLT2, stronger effect = lower value 0.985 and 0.868 | locus YHR079C, strain IRE1 (second series), stronger effect = lower value 0.982 | locus YHR079C, strain IRE1, stronger effect = lower value 0.869 | locus YHR094C, strain hxt1, stronger effect = lower value 0.955 | locus YHR129C, strain ARP1, stronger effect = lower value 0.977 | locus YHR142W, strain chs7, stronger effect = lower value 1.04 | locus YHR200W, strain rpn10, stronger effect = lower value 0.984 | locus YIL066C, strain RNR3, stronger effect = lower value 0.968 | locus YIL073C, strain SPO22, stronger effect = lower value 0.995 | locus YIR030C, strain dcg1, stronger effect = lower value 0.993 | locus YJL092W, strain hpr5, stronger effect = lower value 1.01 | locus YJL095W, strain BCK1 (second series), stronger effect = lower value 1.03 | locus YJL115W, strain asf1, stronger effect = lower value 1 | locus YJL129C, strain trk1, stronger effect = lower value 1.02 | locus YJL134W, strain LCB3, stronger effect = lower value 0.983 | locus YJL154C, strain vps35, stronger effect = lower value 0.997 | locus YJL164C, strain tpk1, stronger effect = lower value 1.03 | locus YJL166W, strain qcr8, stronger effect = lower value 1.05 | locus YJL168C, strain set2, stronger effect = lower value 0.971

Reference: PubChem BioAssay AID1159580 (chemical genetic matrix, 2015)
